# HCV inh: HCV inhibition; Huh7.5.1 HCVcc-Cre infection, luciferase reporter, 44 h; Potency, µM (highest dose often 41.8 µM), inactives show at the highest dose activity change, negative = inhibition, most hits filed as inhibitors; 3.4% of 340,000 active; AID 651820; note: potency is the fitted concentration of half-maximal effect; % is set by controls: 0 for no effect and ±100 for the full control effect
#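 A cell-based infection assay in which seeded cells (1,000 per well) receive test compound after 4 h, are inoculated with HCVcc-Cre at approximately 0.5 moi, and are incubated 44 h before luminescence detection.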
# Pf growth 96h: P. falciparum growth inhibition at 96 hours; P. falciparum luciferase reporter growth, 96 h; Potency, µM (series often up to 28.7 µM), inactives show top-dose activity change, negative = inhibition, usual class: inhibitors; 6.9% of 320,000 active; AID 504834; note: potency is the fitted concentration of half-maximal effect; % is set by controls: 0 for no effect and ±100 for the full control effect
#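 Two-generation exposure (96 h) targets delayed-death phenotype. Reporter parasites carrying integrated firefly luciferase, in red cells at 2% hematocrit and 0.05% parasitemia final, kept at 37 C, 5% CO2; luminescence loss indicates inhibition.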
# AMA1 RON2 block: inhibitors of Plasmodium falciparum AMA1-RON2 interaction; AlphaScreen AMA1-biotinylated RON2 peptide binding; AID 720542; Potency, µM (titrated, usually from 58.2 µM), without a hit: at the top dose activity change, negative = inhibition, hits mostly inhibitors; 0.2% of 360,000 active;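 note: potency is the fitted concentration of half-maximal effect; 0% = vehicle wells and -100% = peptide control; nearly all actives have a fitted effect of over 45% in size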
#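 AMA1 (3D7) with his tag at 25 nM final met compounds first, then biotinylated RON2 peptide at 25 nM; detection used donor plus acceptor beads, 10 µg/mL apiece, read by AlphaScreen after 30 min at room temperature.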
# Pf growth 48h: P. falciparum growth inhibition at 48 hours (one generation); P. falciparum luciferase growth in erythrocytes, 48 h; Potency, µM (top dose mostly 28.7 µM), for the others: at the highest dose activity change, negative = inhibition, hits mostly inhibitors; 5.9% of 310,000 active; AID 504832; note: potency is the fitted concentration of half-maximal effect; % is set by controls: 0 for no effect and ±100 for the full control effect
#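 Compounds are pin-transferred into medium, infected erythrocytes (2% hematocrit, 0.1% parasitemia final) are added, and plates sit one parasite generation at 37 C in 5% CO2. Detection reagent is then added and luminescence measured.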
# Shiga toxin inh: inhibitors of Shiga toxin in Vero cells | Vero cells, Shiga toxin protein synthesis inhibition reporter | inhibition, % at 38.7 µM | 9.2% of 290,000 active; in the data active = inhibition mostly above about 28%, no sharp cut-off; inactive = mostly below about 43%; note: 0% is about no effect
# CHX counter: affects cycloheximide protein synthesis inhibition readout, counter-screen | cell reporter, cycloheximide protein synthesis inhibition counterscreen | max response, % | 12% of 300,000 active | AID 2314; in the data active = max response mostly above about 13%, no sharp cut-off; inactive = mostly below about 14%; note: read at 38.3 µM for the half of the compounds with a filed dose; 0% is about no effect
# The depositor's hits bear a star; i = inactive; ? = inconclusive; nt = not tested or not shown; + = active, no number; [ ] = remark or other dose. In the library only some 21% were active in any assay of this set; here they are far more common. Unless noted, calls come from the whole dose curve; as a rule, active = well fitted curve in the direction sought with a large enough effect; inconclusive = small, poorly fitted or top-dose-only effect, or another doubt; inactive = no such curve, though single readings can be large; an effect the other way counts as inactive or inconclusive.
SMILES,HCV inh,Pf growth 96h,AMA1 RON2 block,Pf growth 48h,Shiga toxin inh,CHX counter
CC(CN1CCN(C)CC1)OC(=O)c1cccc(F)c1 (stereo unspecified),-6.5%,?,-17.1%,7.4%,nt,-2.2
COCC(=O)N/N=C\c1ccc(OC/C=C/c2ccccc2)c(OC)c1,-15.6%,-3.3%,43.1%,4.65µM*,-3.9,-1.7
CCOC(=O)c1sc(NC(=O)c2ccc(S(=O)(=O)N(C)C)cc2)nc1C,-2.0%,nt,-4.4%,?,26.9,-3.2
NC(=O)c1cc[n+](CC2=C(C(=O)[O-])N3C(=O)[C@@H](NC(=O)Cc4cccs4)[C@@H]3SC2)cc1,nt,-13.3%[12.8 µM],nt,-12.1%[12.8 µM],nt,nt
COC(=O)c1ccc(C(=O)NC(=S)Nc2ccc3nc(SC)sc3c2)cc1,12.3%,55.4%,16.9%,24.5%,11.4,10.6*
CCOC(=O)Cn1nc(-c2ccc(Cl)cc2)cc1N,-5.8%,?,17.6%,48.3%,92.0*,38.3*
O=CN1CCN(C(=O)c2ccc(-c3nc4ccccc4s3)s2)CC1,?,231.1%,6.0%,i,123.5*,42.7*
CC(=O)c1cccc(NC(=O)CSCc2ccccc2)c1,-20.5%,59.5%,4.7%,13.2%,71.3*,39.3*
COC(=O)C(C)n1cnc2c(nnn2-c2ccc(OC)cc2)c1=O (stereo unspecified),13.7%,4.15µM*,-0.4%,14.1%,-24.7,-1.3
COC(=O)c1cccc(NC(=O)c2cccnc2C(=O)O)c1C,19.8%,19.2%,-11.6%,18.5%,58.7*,29.3*
Cc1cccc(C(=O)N2CCCCCC2)c1[N+](=O)[O-],7.8%,12.7%,-8.0%,23.8%,-4.8,-7.3
Cc1cc(C(F)(F)F)c2c(N)c(C(=O)NCc3ccc(Cl)cc3)sc2n1,nt,nt,56.0%,nt,nt,nt
Cc1cc(C)c(NS(=O)(=O)c2ccc3c(c2)NC(=O)CCS3)c(C)c1,10.4%,8.28µM*,16.4%,11.7µM*,1.9,-1.9
Cn1c(COc2ccccc2)nnc1SCC(=O)Nc1ccc(S(N)(=O)=O)cc1,7.5%,?,3.9%,nt,2.0,0.5
Cc1ccc(C(=O)CC(Nc2ccc(F)cc2)c2ccccc2)cc1 (stereo unspecified),7.5%,?,?,80.7%,-0.9,0.7
Cn1ncc(Cl)c1C(=O)Nc1ccc2c(c1)CCC2,-1.6%,12.9%,7.9%,17.2%,76.6*,43.7*
CC(C)CNc1ncnc2c1ncn2[C@H]1CN(C2CCCC2)C[C@@H](CO)O1,nt,nt,10.9%,nt,nt,nt
CCOc1ccc(N(CC(=O)Nc2nccs2)S(=O)(=O)c2c(C)[nH]c(=O)[nH]c2=O)cc1,15.3%,?,-1.9%,4.5%,4.4,3.3
Cc1ccc(NC(=O)c2sc(N)nc2-c2ccc([N+](=O)[O-])cc2)cc1C,-10.7%,28.9%,-2.2%,-4.7%,-14.4,-2.1
Nc1nnc(SCCCC(=O)c2ccc(Br)cc2)s1,-27.5%,-6.7%,-7.9%,10.8%,66.5*,57.7*
Cc1ccc(C(=O)OCc2nc3ccccc3s2)o1,-8.8%,100.6%,-0.6%,47.5%,nt,nt
FC(F)(F)c1ccccc1Cc1c(-c2ccco2)nc2ccc(Br)cn12,nt,nt,-2.7%,nt,nt,nt
COc1ccccc1N1CCN(/N=C\c2ccc(C)o2)CC1,5.7%,?,-4.2%,231.3%,99.6*,45.4
c1cc2c3c(cccc3c1)NC1(CCCCCC1)N2,2.4%,nt,-5.8%,?,-9.9,-3.1
Cc1ccc(S(=O)(=O)Cc2ccc(C(=O)N3CCC(C(N)=O)CC3)o2)cc1,12.1%,10.4µM*,18.0%,48.4%,7.8,3.0
SMILES,HCV inh,Pf growth 96h,AMA1 RON2 block,Pf growth 48h,Shiga toxin inh,CHX counter
C[C@@H]1CN([C@H](C)CO)C(=O)c2cc(-c3ccc(C(=O)N(C)C)cc3)cnc2O[C@@H]1CN(C)C(=O)c1cccnc1,nt,nt,14.5%,nt,nt,nt
COc1cccc(-c2cnc3c(NC(C)=O)cc(-c4ccsc4)cn23)c1,nt,nt,-7.7%,nt,nt,nt
CC(=O)c1cccc(NC(=S)NC(=O)CC(C)(C)C)c1,-5.7%,-15.2%,-5.4%,-11.2%,29.7,20.2*
CC(=O)c1oc2ccccc2c1NC(=O)CCCN1C(=O)c2ccccc2C1=O,9.1%,-4.9%,-8.0%,nt,-12.4,-4.4
COc1ccc(-n2nc3c(c2NC(=O)c2ccc(S(=O)(=O)N4CCOCC4)cc2)CS(=O)(=O)C3)cc1,-6.3%,1.6%,-2.3%,-10.8%,-3.1,-4.4
O=C(COC(=O)c1cc(Cl)nc(Cl)c1)NCc1ccc2c(c1)OCO2,-23.2%,nt,-1.3%,nt,nt,nt
Cc1ccc(S(=O)(=O)CCc2nc3ccccc3s2)cc1C,-1.4%,-23.1%,2.8%,nt,25.4,13.3*
O=C(NN/C(=N/S(=O)(=O)c1ccc(Cl)cc1)c1ccccc1)c1ccc(O)cc1,42.9%,145.7%,-6.6%,196.8%,56.2*,67.0*
COc1cc(-c2cccs2)cc(=O)c2c(C)oc(C)c12,11.2µM*,11.7µM*,-6.4%,?,26.5,-3.8
CCOc1ccc(OCc2ccc(C(=O)NC(C)(C)C)o2)cc1,?,?,-4.7%,-10.9%,37.2*,12.1
Cc1cc(Cl)c2oc(C(=O)N3CCOCC3)c(C)c2c1,nt,nt,-2.6%,nt,nt,nt
COc1cc(CCC(=O)OCC(=O)Nc2cc(S(=O)(=O)N3CCOCC3)ccc2Cl)cc(OC)c1OC,23.5%,nt,32.4%[11.6 µM],nt,nt,nt
CC(C)NC(=O)NC(=O)CSc1nnc(-c2c[nH]c3ccccc23)o1,?,-21.7%,122.4%,5.1%,37.9,29.9
COc1ccccc1CN1C[C@@H]2C[C@@H](c3[nH]c4c(C)cccc4c3C)N3CCC[C@@]23C1=O,-29.5%,11.7µM*,11.0%,6.57µM*,-4.3,-2.9
CCOC(=O)N1N=C(c2ccc(C)cc2)CC1(O)C(F)(F)F (stereo unspecified),-2.8%,225.7%,-0.6%,116.2%,36.5*,14.6*
Cc1ccc(O)c(NC(=O)c2ccccc2-c2ccccc2C(=O)O)c1,12.9%,?,8.8%,21.2%,nt,-1.1
CCOc1ccc(C(C)=O)cc1CC(C(N)=O)C(N)=O,18.2%,-55.1%,2.6%,nt,-9.3,-2.3
Cc1ccc2c(c1)N(CC(=O)NCCCN1CCCCC1)C(=O)CO2,-3.5%,?,1.0%,4.7%,9.1,-1.6
Fc1ccccc1SCc1nnc(-c2ccccc2Br)o1,-26.8%,i,30.2%,i,141.4*,53.3*
CO[C@@H]1CN(C)C(=O)c2cc(NS(=O)(=O)c3ccc(C)cc3)ccc2OC[C@H](C)N(Cc2nccs2)C[C@H]1C,nt,nt,2.3%,nt,nt,nt
CCOC(=O)C(=CNc1ccc(N2CCCCC2)c(S(=O)(=O)Nc2ccccc2OC)c1)C(=O)OCC,?,nt,-6.3%[11.6 µM],nt,nt,nt
CC(C)CNC(=O)c1ccccc1C(=O)NC1(C(=O)NCC(C)C)CCCC1,0.1%,nt,-11.2%,nt,nt,nt

# From PubChem
